According to the supplement of paper PMC10849652:
The full data set covers some 7,900 targets. This sample favours those with a hit. About 0.6% of all pairs of compound and target were hits.

Experiments:
Test in all cases: log2 fold change, soluble protein after heating vs DMSO (PISA); higher = thermal stabilisation; K562 cells, 10 uM, 30 min; active = over 0.2 and 3.5 SD of the protein, either way, in both replicates (recomputed)
[1] = compound: CO[C@H]1C[C@@H]2CC[C@@H](C)[C@@](O)(O2)C(=O)C(=O)N2CCCC[C@H]2C(=O)O[C@H]([C@H](C)C[C@@H]2CC[C@H](n3cnnn3)[C@H](OC)C2)CC(=O)[C@H](C)/C=C(\C)[C@@H](O)[C@@H](OC)C(=O)[C@H](C)C[C@H](C)/C=C/C=C/C=C/1C [zotarolimus]
How it was run: (§1)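 Values are thermal stability changes relative to control samples and are taken from duplicates. They are stated as log2 fold changes. Before quantification by TMTpro 16plex LC-MS/MS with equalised channel sums, K562 cells at 2×10^6 cells/mL were treated with 10 μM compound for 30 min, heated in aliquots for 3 min across 48°C-58°C, pooled, extracted in PBS with 0.5% NP-40 at 4°C, and centrifuged at 21,000xg for 90 min to give the soluble supernatant.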

[2] = compound: COc1cc(C(=O)O)ccc1NC(=O)[C@@H]1N[C@@H](CC(C)(C)C)[C@](C#N)(c2ccc(Cl)cc2F)[C@H]1c1cccc(Cl)c1F [idasanutlin]
How it was run: as §1

[3] = compound: COc1cc(Nc2ncc3c(n2)-c2ccc(Cl)cc2C(c2c(F)cccc2OC)=NC3)ccc1C(=O)O [alisertib]
How it was run: as §1

[4] = compound: COc1cc2nc(-c3cc(F)ccc3O)nc(N[C@@H]3CNC[C@H]3C(C)(C)O)c2cc1OC
How it was run: as §1

[5] = compound: COc1cccc2cc(-c3nc([C@H]4CC[C@H](C(=O)O)CC4)n4ncnc(N)c34)[nH]c12
How it was run: as §1

[6] = compound: CS(=O)(=O)CCNCc1ccc(-c2ccc3ncnc(Nc4ccc(OCc5cccc(F)c5)c(Cl)c4)c3c2)o1 [lapatinib]
How it was run: as §1

[7] = compound: CS(=O)(=O)N1CCN(Cc2cc3nc(-c4cccc5[nH]ncc45)nc(N4CCOCC4)c3s2)CC1 [pictilisib]
How it was run: as §1

[8] = compound: CON(C)C(=O)N1N=C(c2cc(F)ccc2F)S[C@@]1(CCCN)c1ccccc1 [filanesib]
How it was run: as §1

[9] = compound: COc1cc2ncnc(Nc3ccc(F)c(Cl)c3)c2cc1OCCCN1CCOCC1 [gefitinib]
How it was run: as §1

[10] = compound: COC1=CC=C(C=C1)CN2C=CC3=C2C=C(C=C3)C(=O)NO
How it was run: as §1

Measured: log2 fold change

TVP23C (UniProt Q96ET8)
UniProt Q96ET8, sequence (Q96ET8 whole entry, looked up): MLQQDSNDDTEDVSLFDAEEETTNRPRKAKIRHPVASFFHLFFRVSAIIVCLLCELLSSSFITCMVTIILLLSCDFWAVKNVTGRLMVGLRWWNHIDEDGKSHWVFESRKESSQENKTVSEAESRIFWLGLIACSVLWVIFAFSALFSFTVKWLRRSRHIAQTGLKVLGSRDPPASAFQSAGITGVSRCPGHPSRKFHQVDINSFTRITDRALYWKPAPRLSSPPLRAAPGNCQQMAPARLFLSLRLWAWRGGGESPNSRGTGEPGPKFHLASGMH
inactive: [1] -0.006 | [2] -0.124 | [3] 0.007 | [4] -0.024 | [5] 0.235 | [6] -0.14 | [7] -0.029

VDAC1 (UniProt C9JI87)
inactive: [8] 0.001 | [1] -0.217 | [2] -0.018 | [3] -0.119 | [4] 0.161 | [9] -0.014 | [5] -0.014 | [6] -0.182

UBE2D1 (UniProt P51668)
UniProt P51668, sequence (P51668 whole entry, looked up): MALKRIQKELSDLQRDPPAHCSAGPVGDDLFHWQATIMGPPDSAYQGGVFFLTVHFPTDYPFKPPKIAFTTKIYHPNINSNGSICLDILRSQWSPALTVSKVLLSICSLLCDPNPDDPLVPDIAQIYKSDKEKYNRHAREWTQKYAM
inactive: [8] -0.003 | [1] -0.006 | [2] -0.083 | [3] 0.094 | [4] 0.137 | [9] -0.012 | [5] 0.002 | [6] -0.063 | [7] 0.021

ULBP1 (UniProt Q9BZM6)
inactive: [8] 0.071 | [1] 0.022 | [2] 0.036 | [3] -0.023 | [4] 0.164 | [5] 0.001 | [6] 0.002

VPS72 isoform 2 (UniProt Q15906)
UniProt Q15906, sequence (Q15906 whole entry, looked up): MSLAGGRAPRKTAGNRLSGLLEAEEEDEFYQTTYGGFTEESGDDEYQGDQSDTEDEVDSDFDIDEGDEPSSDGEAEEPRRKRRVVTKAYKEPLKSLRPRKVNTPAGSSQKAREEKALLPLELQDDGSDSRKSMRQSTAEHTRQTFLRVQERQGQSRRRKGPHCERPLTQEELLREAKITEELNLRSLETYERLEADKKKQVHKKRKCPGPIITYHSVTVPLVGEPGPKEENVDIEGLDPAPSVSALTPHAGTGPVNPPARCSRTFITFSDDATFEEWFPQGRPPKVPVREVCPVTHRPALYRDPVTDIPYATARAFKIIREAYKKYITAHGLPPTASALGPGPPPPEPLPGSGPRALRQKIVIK
inactive: [8] 0.084 | [1] -0.008 | [2] 0.062 | [3] -0.066 | [4] -0.047 | [9] 0.033 | [5] -0.094 | [6] 0.012

TMEM268 isoform 3 (UniProt Q5VZI3)
inactive: [8] -0.064 | [1] 0.104 | [2] -0.135 | [3] 0.014 | [4] -0.25 | [9] -0.079 | [5] 0.001 | [6] 0.09 | [7] -0.088

USP48 (UniProt Q86UV5)
inactive: [8] -0.016 | [3] 0.19 | [9] 0.053 | [5] -0.031

TOM1 (UniProt O60784)
inactive: [10] 0.078 | [8] -0.061 | [3] 0.103 | [5] 0.094 | [7] 0.171

TMEM104 (UniProt Q8NE00)
UniProt Q8NE00, sequence (Q8NE00 whole entry, looked up): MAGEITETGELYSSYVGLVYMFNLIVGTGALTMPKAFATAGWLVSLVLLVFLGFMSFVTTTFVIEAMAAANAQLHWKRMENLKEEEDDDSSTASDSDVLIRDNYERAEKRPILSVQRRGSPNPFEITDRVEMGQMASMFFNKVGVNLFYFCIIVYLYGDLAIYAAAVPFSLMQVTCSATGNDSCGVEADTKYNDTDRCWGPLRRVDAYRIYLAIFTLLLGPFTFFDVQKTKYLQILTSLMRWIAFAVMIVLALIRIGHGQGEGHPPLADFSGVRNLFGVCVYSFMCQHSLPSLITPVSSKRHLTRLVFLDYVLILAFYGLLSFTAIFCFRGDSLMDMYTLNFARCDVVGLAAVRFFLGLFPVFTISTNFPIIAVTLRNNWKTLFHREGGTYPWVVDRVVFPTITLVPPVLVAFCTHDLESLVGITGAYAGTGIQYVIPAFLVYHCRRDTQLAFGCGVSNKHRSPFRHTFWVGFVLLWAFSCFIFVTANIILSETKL
inactive: [10] 0.134 | [1] -0.01 | [2] -0.081 | [3] -0.012 | [4] 0.016 | [9] 0.061 | [5] 0.164 | [6] -0.156 | [7] -0.341

UTP20 (UniProt O75691)
inactive: [4] -0.087 | [6] 0.076

WDR75 (UniProt Q8IWA0)
UniProt Q8IWA0, sequence (Q8IWA0 whole entry, looked up): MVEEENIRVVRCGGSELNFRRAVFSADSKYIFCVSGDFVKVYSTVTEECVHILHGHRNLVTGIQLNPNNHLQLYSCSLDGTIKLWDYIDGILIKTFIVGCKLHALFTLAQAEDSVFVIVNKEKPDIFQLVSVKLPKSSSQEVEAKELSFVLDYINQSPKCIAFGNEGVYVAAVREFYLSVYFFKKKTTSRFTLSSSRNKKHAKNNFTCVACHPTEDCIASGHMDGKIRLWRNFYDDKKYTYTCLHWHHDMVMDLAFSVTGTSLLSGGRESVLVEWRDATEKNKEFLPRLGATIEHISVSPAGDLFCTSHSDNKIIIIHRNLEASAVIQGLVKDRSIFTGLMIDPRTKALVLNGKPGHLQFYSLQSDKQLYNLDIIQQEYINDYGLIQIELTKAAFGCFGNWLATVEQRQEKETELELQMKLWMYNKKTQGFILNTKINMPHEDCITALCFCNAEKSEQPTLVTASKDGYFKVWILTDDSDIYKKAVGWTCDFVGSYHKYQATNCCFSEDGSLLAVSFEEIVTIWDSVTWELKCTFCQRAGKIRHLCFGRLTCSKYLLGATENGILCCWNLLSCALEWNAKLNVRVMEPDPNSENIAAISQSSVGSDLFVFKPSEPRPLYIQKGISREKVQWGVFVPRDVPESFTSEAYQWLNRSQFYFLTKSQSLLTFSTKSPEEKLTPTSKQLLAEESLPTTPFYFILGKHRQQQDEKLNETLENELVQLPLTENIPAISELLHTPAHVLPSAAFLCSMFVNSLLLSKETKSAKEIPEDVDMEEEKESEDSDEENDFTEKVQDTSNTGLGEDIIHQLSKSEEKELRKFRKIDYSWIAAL
inactive: [10] -0.071 | [1] -0.078 | [2] 0.177 | [3] -0.054 | [4] -0.04 | [9] 0.198 | [5] -0.078 | [6] -0.011

TRIM23 (UniProt P36406)
inactive: [10] 0.019 | [8] -0.031 | [1] 0.036 | [3] -0.078 | [9] 0.012 | [5] 0.039 | [7] 0.204

TMEM219 (UniProt Q86XT9)
inactive: [8] -0.065 | [1] -0.181 | [2] -0.017 | [4] -0.011 | [9] -0.029 | [6] 0.058 | [7] -0.277

TXNRD1 isoform 7 (UniProt Q16881)
inactive: [8] -0.034 | [4] 0.242 | [6] -0.07 | [7] 0.037

TMEM41A (UniProt Q96HV5)
inactive: [10] -0.123 | [8] -0.158 | [2] 0.024 | [3] -0.096 | [4] 0.088 | [9] 0.034 | [5] 0.092 | [6] -0.106 | [7] -0.047

WARS1 (UniProt G3V3P2)
inactive: [8] 0.087

TSPAN13 (UniProt O95857)
UniProt O95857, sequence (O95857 whole entry, looked up): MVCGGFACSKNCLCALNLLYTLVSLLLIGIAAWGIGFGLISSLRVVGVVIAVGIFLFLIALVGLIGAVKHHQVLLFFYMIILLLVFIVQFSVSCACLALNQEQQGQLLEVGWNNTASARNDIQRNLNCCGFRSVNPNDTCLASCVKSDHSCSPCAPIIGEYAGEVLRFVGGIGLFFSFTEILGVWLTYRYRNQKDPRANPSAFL
inactive: [8] -0.041 | [1] 0.022 | [3] -0.164 | [4] -0.013 | [9] 0.047 | [5] -0.064 | [6] -0.053 | [7] 0.053

TRPT1 isoform 4 (UniProt Q86TN4)
UniProt Q86TN4, sequence (Q86TN4 whole entry, looked up): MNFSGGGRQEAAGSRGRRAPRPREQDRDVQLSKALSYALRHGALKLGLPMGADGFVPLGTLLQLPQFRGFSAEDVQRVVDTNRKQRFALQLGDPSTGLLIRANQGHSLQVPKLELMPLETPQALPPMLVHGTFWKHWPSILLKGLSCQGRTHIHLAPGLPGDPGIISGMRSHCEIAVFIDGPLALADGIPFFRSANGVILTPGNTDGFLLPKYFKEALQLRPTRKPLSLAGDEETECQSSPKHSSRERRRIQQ
inactive: [10] -0.088 | [8] -0.053 | [2] -0.194 | [3] -0.055 | [5] -0.061

WARS1 (UniProt G3V227)
inactive: [1] 0.086 | [2] -0.047

UBXN8 (UniProt O00124)
inactive: [8] 0.069 | [1] -0.028 | [2] -0.116 | [4] -0.035 | [6] 0.023 | [7] -0.002

TRIQK (UniProt Q629K1)
UniProt Q629K1, sequence (Q629K1 whole entry, looked up): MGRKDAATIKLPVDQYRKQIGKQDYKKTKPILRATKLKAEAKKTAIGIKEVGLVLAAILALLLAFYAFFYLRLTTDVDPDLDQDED
inactive: [10] -0.002 | [8] 0.1 | [1] -0.08 | [3] -0.142 | [5] 0.106

U2AF1L5 (UniProt P0DN76)
inactive: [10] -0.034 | [2] -0.051 | [3] -0.517 | [9] -0.048 | [5] -0.238

WARS1 (UniProt G3V277)
inactive: [10] -0.163 | [8] 0.066 | [2] 0.127 | [3] 0.04 | [9] 0.021 | [5] 0.145 | [7] 0.095

TRIM5 (UniProt Q9C035)
UniProt Q9C035, sequence (Q9C035 whole entry, looked up): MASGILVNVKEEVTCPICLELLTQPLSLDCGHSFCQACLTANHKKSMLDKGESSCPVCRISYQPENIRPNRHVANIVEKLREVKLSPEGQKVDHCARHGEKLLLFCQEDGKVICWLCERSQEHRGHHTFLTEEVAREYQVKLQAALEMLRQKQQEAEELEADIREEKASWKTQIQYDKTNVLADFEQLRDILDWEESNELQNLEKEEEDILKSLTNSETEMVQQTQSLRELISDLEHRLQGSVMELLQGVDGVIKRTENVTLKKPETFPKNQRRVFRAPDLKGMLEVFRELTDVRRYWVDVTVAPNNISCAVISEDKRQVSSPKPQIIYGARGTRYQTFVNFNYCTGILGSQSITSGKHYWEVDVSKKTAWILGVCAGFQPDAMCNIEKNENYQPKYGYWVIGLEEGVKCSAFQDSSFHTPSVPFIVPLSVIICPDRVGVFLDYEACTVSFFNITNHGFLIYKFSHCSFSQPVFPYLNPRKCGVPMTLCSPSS
inactive: [8] 0.121 | [1] -0.066 | [2] -0.086

XIAP (UniProt P98170)
inactive: [8] 0.046 | [1] 0.008 | [2] 0.009 | [3] 0.089 | [4] 0.085 | [9] 0.115 | [5] 0 | [6] -0.01 | [7] 0.054

UFM1 isoform 2 (UniProt P61960)
UniProt P61960, sequence (P61960 whole entry, looked up): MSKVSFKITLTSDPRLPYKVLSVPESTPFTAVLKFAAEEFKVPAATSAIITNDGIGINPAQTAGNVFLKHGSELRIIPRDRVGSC
inactive: [8] -0.12 | [1] -0.048 | [2] 0 | [3] -0.067 | [4] -0.085 | [9] 0.027 | [5] 0.008 | [6] -0.052 | [7] -0.062

WARS1 (UniProt G3V5U1)
inactive: [10] -0.557 | [8] 0.025 | [3] 0.391 | [5] -0.105

TUBA4A (UniProt C9JJQ8)
inactive: [10] 0.083 | [8] 0.016 | [1] -0.041 | [4] 0.052 | [6] 0.018

VWA3B isoform 6 (UniProt Q502W6)
UniProt Q502W6, sequence (Q502W6 whole entry, looked up): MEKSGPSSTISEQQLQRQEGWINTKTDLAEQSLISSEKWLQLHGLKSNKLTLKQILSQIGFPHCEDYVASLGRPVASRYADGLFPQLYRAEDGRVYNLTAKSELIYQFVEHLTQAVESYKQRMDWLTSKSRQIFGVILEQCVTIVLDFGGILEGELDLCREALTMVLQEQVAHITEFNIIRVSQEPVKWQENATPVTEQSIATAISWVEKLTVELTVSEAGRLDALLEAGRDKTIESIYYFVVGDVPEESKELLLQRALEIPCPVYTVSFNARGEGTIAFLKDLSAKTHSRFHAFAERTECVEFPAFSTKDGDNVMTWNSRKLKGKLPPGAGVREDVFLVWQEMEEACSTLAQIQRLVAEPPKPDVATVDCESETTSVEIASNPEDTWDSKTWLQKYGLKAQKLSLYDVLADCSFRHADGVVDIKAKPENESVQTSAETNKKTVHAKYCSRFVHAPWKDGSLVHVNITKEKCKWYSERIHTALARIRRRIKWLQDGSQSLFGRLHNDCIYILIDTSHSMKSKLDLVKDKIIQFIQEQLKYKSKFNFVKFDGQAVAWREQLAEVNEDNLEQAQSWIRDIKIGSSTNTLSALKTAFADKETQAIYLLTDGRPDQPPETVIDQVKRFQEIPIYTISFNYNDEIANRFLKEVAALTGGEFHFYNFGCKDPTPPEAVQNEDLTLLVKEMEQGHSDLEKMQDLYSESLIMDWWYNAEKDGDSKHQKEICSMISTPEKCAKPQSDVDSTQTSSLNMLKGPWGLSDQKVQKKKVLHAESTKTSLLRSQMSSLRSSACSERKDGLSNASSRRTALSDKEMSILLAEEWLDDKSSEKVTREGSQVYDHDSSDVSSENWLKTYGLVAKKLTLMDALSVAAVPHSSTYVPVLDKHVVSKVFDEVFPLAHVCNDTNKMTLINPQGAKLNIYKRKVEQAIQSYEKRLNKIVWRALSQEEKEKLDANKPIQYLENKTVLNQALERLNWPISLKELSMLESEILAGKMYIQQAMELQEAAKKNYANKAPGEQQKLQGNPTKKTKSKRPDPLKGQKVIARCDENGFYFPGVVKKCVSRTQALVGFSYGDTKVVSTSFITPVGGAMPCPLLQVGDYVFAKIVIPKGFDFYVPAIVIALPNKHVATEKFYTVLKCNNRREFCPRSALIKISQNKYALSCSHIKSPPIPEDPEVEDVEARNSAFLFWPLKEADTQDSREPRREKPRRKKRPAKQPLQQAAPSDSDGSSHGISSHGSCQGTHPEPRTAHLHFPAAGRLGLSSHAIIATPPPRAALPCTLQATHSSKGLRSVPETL
inactive: [10] -0.156 | [1] -0.083 | [2] -0.41 | [3] -0.081 | [4] -0.272 | [9] 0.008 | [5] -0.022 | [6] 0.079 | [7] 0.118

XAB2 (UniProt Q9HCS7)
inactive: [10] -0.174 | [3] -0.12 | [5] 0.105

WDR4 isoform 3 (UniProt P57081)
inactive: [8] -0.007 | [7] 0.359

WDR46, A0A0G2JJL1
inactive: [10] -0.108 | [8] 0.533 | [3] -0.167 | [4] -0.134 | [9] 0.039 | [5] -0.207 | [6] 0.154

TMEM8A (UniProt Q9HCN3)
inactive: [8] 0.188 | [1] -0.093 | [3] -0.153 | [4] -0.008 | [9] -0.038 | [5] 0.085 | [6] 0.065 | [7] 0.121

UBXN10 (UniProt Q96LJ8)
UniProt Q96LJ8, sequence (Q96LJ8 whole entry, looked up): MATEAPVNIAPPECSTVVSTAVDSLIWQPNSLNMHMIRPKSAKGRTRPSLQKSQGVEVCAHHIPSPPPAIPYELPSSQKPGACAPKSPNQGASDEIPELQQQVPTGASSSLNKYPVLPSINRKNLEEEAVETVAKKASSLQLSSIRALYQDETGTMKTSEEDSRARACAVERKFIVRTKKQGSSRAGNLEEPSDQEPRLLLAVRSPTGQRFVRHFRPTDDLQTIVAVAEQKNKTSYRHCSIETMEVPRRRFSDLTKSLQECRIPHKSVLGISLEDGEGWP
inactive: [10] 0.059 | [8] 0.038 | [1] -0.049 | [3] 0.016 | [4] -0.071 | [9] -0.079 | [5] -0.11 | [6] 0.097 | [7] -0.008
